Results: PubChem BioAssay (NCI)
About 83,000 compounds went through this panel and 20% of them were active in at least one assay; those are over-represented in the sample as a whole.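 Negative percent growth values reflect cell death: -40 means 40% of the cells present at the start died, and -100 means all died.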 The source made the active and inactive calls. How the source made its calls: active means growth percent below 10; inactive means the rest.

Experiments:
Assay in all cases: NCI-60 one-dose screen, 48 h (100 = growth as untreated, 0 = no growth, -100 = all killed)
Settings in all cases: 10 µM unless noted
[1] = system: NCI-H23 lung
[2] = system: NCI-H226 lung
[3] = system: NCI-H322M lung
[4] = system: HOP-62 NSCLC
[5] = system: NCI-H460 lung
[6] = system: HOP-92 NSCLC
[7] = system: NCI-H522 lung
[8] = system: A549/ATCC NSCLC
[9] = system: 786-0 renal
[10] = system: COLO 205 colon

Measured: growth

Oc1ccccc1/C=N/Nc1ccc2ccccc2n1
active: [7] -9.13%
inactive: [1] 45% | [2] 83% | [3] 31.2% | [4] 57.3% | [5] 27.2% | [6] 70.9% | [8] 44% | [9] 65.3% | [10] 31.2%

O=S(=O)(Nc1ccc(F)c(Cl)c1)c1ccc(-c2cnc(C3CC3)o2)cc1
inactive: [1] 24.8% | [2] 47.1% | [3] 45.7% | [4] 33.1% | [5] 10.5% | [6] 42% | [8] 21.4% | [9] 43.2%
active: [7] -11.5% | [10] -6.19%

CCCC(=O)Oc1ccc(/C(=C(/CC)Cc2ccccc2)c2ccc(OCCN3CCCC3)cc2)cc1
active: [10] -6.63%
inactive: [1] 81.7% | [2] 96% | [3] 79.2% | [4] 82.8% | [5] 20.8% | [6] 79.1% | [7] 78.4% | [8] 67.8% | [9] 76.6%

CC1(C)CC(=O)C(c2c(-c3ccccc3)[nH]c3[nH]c(=S)[nH]c(=O)c23)=C(O)C1
inactive: [1] 110% | [2] 108% | [3] 102% | [4] 112% | [5] 117% | [6] 84.7% | [7] 107% | [8] 89.8% | [9] 104% | [10] 119%

COc1ccc(S(=O)(=O)NCCCNc2nccc(-c3c(-c4cccc(N)c4)nc4sccn34)n2)cc1
inactive: [1] 97.4% | [2] 89.4% | [3] 101% | [4] 117% | [5] 97.1% | [6] 92.8% | [7] 101% | [8] 99.7% | [9] 92.1% | [10] 75.8%

COc1ccc(-c2cn3c(ccc4ccccc43)n2)cc1
inactive: [1] 97.5% | [2] 88% | [3] 87.3% | [4] 80.6% | [5] 97.7% | [6] 92.1% | [7] 87.5% | [8] 107% | [9] 111% | [10] 112%

CN1CCN(Cc2ccc(NC(=O)c3cncc(C#Cc4c(N)ncc5ccc(C#N)cc45)c3)cc2C(F)(F)F)CC1
active: [2] 3.8% | [3] -29.2% | [5] -73.8% | [7] -53.7% | [8] -65.6% | [9] -59.6%
inactive: [1] 47% | [4] 58.4% | [6] 13.9% | [10] 21.2%

CN1CCCCC1CCN1c2ccccc2Sc2ccc(Cl)cc21 (stereo not given)
inactive: [1] 77.4% | [2] 93.5% | [3] 59% | [4] 84.3% | [5] 71.2% | [6] 53.3% | [7] 65.5% | [8] 67.4% | [9] 61.1% | [10] 58.7%

CCCCCCCCCCCCCC(=O)C(C)N (stereo not given)
active: [5] 4.75% | [6] 8.22% | [7] 0.193%
inactive: [1] 51.6% | [2] 87.9% | [3] 53.5% | [4] 22.3% | [8] 51.6% | [9] 71.3% | [10] 15.9%

COc1ccc(C(=O)c2sc3nc4c(c(C(F)(F)F)c3c2N)CN(C(C)=O)CC4)cc1OC
inactive: [1] 90.5% | [2] 78.2% | [3] 93.1% | [4] 87% | [5] 95.8% | [7] 78.5% | [8] 91% | [9] 91.9% | [10] 92.4%
active: [6] -0.986%

COc1cnc2c(c1)C(=O)c1c-2n(CCCBr)c(=O)c2cc([N+](=O)[O-])ccc12
active: [1] -5.87% | [2] -1.66% | [4] 3.86% | [5] 2.4% | [7] -18.4% | [8] 2.68% | [9] 5.26% | [10] -26.2%
inactive: [3] 15.5% | [6] 26.5%

O=[N+]([O-])c1cccc(-c2nc3sccn3c2-c2ccnc(NCCCNS(=O)(=O)c3ccc(Br)cc3)n2)c1
inactive: [1] 41.4% | [2] 41% | [3] 76.1% | [4] 74.7% | [5] 66.7% | [6] 78% | [7] 37.4% | [8] 53.8% | [9] 75.5% | [10] 41.3%

N#CC1=C(N)Oc2c(ccc3ccccc23)C1c1cccs1 (stereo not given)
active: [5] 0.254% | [7] -0.254% | [10] -54.9%
inactive: [1] 18% | [2] 40.9% | [3] 39.1% | [4] 25.5% | [6] 35.5% | [8] 22.5% | [9] 31.9%

O=C(Nc1ccc(Oc2ccc(F)cc2)c(Cl)c1)c1cccnc1
inactive: [1] 80% | [2] 99.8% | [3] 101% | [4] 106% | [5] 97% | [6] 91.9% | [7] 72.3% | [8] 86% | [9] 92.3% | [10] 120%

COc1ccc(C(=O)/C=C/c2c[n+](=O)c3ccc(F)cc3n2[O-])cc1
inactive: [1] 98.7% | [2] 102% | [3] 118% | [4] 104% | [5] 119% | [6] 85.7% | [7] 109% | [8] 108% | [9] 110% | [10] 127%

CCOC(=O)c1cnc2cc(Cl)c(F)cc2c1Nc1cccc(NS(C)(=O)=O)c1
inactive: [1] 80.8% | [2] 96.4% | [3] 96.3% | [4] 95.9% | [5] 110% | [6] 67.6% | [7] 93% | [8] 112% | [9] 95.6% | [10] 124%

Nc1nc(SCc2ccccc2)c2ncn(C3CCCC3)c2n1
inactive: [1] 85.7% | [2] 110% | [3] 103% | [4] 107% | [5] 98.8% | [6] 106% | [7] 76.8% | [8] 107% | [9] 98.8% | [10] 116%

CN1CCN(Cc2ccc(NC(=O)c3cncc(C#Cc4cncc5nccnc45)c3)cc2C(F)(F)F)CC1
inactive: [1] 33.8% | [3] 43.6% | [4] 53.5% | [5] 34.5% | [7] 43.8% | [8] 70.8% | [9] 73.1%
active: [2] 5.97% | [6] -11.9% | [10] 2.52%

COc1cccc(-c2nc3sccn3c2-c2ccnc(NCCCNS(=O)(=O)c3ccc(Cl)cc3)c2)c1
inactive: [1] 54.4% | [2] 42% | [3] 74.4% | [4] 88.7% | [5] 49.9% | [6] 72% | [7] 55.5% | [8] 40.8% | [9] 58.4% | [10] 44.9%

CC[C@]12C=CCN3CC[C@@]4(c5ccc(OC)cc5N(C)[C@H]4[C@@](O)(C(=O)OC)[C@@H]1OC(=O)CCC(=O)N[C@@H](Cc1c[nH]c4ccccc14)C(=O)OC)[C@@H]32
inactive: [1] 101% | [2] 104% | [3] 98.5% | [4] 90.1% | [5] 96.6% | [6] 66.8% | [7] 78.6% | [8] 86.8% | [9] 91.5% | [10] 98.8%

O=C1NC(=O)C(CC(=O)n2c(-c3ccccc3)nc3ccccc32)C(=O)N1
inactive: [1] 97.4% | [2] 97.7% | [3] 100% | [4] 94.4% | [5] 102% | [6] 97.5% | [7] 93% | [8] 101% | [9] 99.7% | [10] 118%

Cc1ccc2c(c1)C(=O)c1c-2c(OCCCN(C)C)nc2ccccc12
inactive: [2] 32.8% | [3] 19.6% | [4] 19.9% | [9] 44.7%
active: [1] 7.88% | [5] -8.22% | [6] -10.7% | [7] -11% | [8] -43.9% | [10] -30.6%

CSc1nc2sc3c(c2c(=O)n1-c1ccc(C(C)C)cc1)CCC(=O)C3
inactive: [2] 65.6% | [3] 31.6% | [4] 15.2% | [8] 67.9% | [9] 18.7%
active: [1] -1.79% | [5] 1.54% | [6] -18.2% | [7] -75.3% | [10] -67.7%

Fc1ccc(Cc2ccc(F)cc2)cc1
inactive: [1] 102% | [2] 99.9% | [3] 105% | [4] 106% | [5] 108% | [6] 100% | [7] 90% | [8] 103% | [9] 107% | [10] 108%

CCN(CC)c1ccc(/C=C/C2=[N+](C)c3ccccc3C2(C)C)cc1
active: [2] 9.04% | [5] 3.05% | [6] -10.7% | [7] 5.08% | [9] 8.12% | [10] 4.92%
inactive: [1] 18.6% | [3] 27.2% | [4] 13.8% | [8] 14.4%
